# Data reported in PubChem BioAssay (NCI).
# About 79,000 compounds went through this panel and 15% of them were active in at least one assay; those are over-represented in the sample as a whole. A number with no mark means an inactive call. Rule as the data show it: active = growth inhibition above about 70%; inactive = the rest. Where a SMILES comes first, the peptide text is derived from it. The star is where a group is joined. Cbz = O=C(OCc1ccccc1)*
# Experiment: NCI Yeast Anticancer Drug Screen. Data for the rad50 strain (AID 155);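 also: 0% = growth of vehicle-only cultures of the same strain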
# Conditions: S. cerevisiae rad50 strain growth inhibition; at 50.0 µM; active compounds read high
# In short: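 Cells are treated with compound, grown, and their growth is then scored against vehicle-only cultures of the same repair-deficient yeast strain.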
row,SMILES,growth inhibition
1,N#Cc1nc(-c2ccco2)oc1N,-20.8%
2,O=c1c2c3c(sc2nc2n1N=CN(c1ccc(Cl)cc1)C2)CCCC3,8.7%
3,Cc1cc2c(c(N)c1C)C(=O)c1ccccc1C2=O,18.4%
4,COC1=CC(=O)N(C)C(O)C1(C#N)OC1OC(CO)C(O)C(O)C1O (configuration not stated),5.25%
5,CC(=O)N1C(NN(C)C)CCN1c1ccccc1 (configuration not stated),36%
6,O=S1(=O)CC(N2CCCCC2)C2=C(O1)c1ccccc1N(c1ccccc1)C2 (configuration not stated),1.8%

# Experiment: NCI Yeast Anticancer Drug Screen. Data for the mec2-1 strain (AID 157)
# Conditions: S. cerevisiae mec2-1 strain, at 50.0 µM, active compounds read high
# In short: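 Strain: mec2-1 (DNA repair/cell cycle alteration). Compound exposure, then growth measured; inhibition expressed relative to vehicle.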
row,SMILES,growth inhibition
1,O=C(O)C(CO)NC(=O)C1CCCN1C(=O)OCc1ccccc1 (stereo not drawn) (Cbz-Pro-Ser-OH; configuration not given here),-17.8%
2,CCC(=O)N1NC(=O)C(CC)(CC)C1=O,-26.2%
3,O=C(Nc1ccccn1)c1ccc([N+](=O)[O-])cc1,7.95%
4,CC(CC(=O)O)C(C)C(=O)O (configuration not stated),-4.45%
5,OCC1CCCCCCCCCC1,-10.7%
6,O=[N+]([O-])c1ccc(/C(=N/Nc2ccccc2)c2ccc(Cl)cc2)cc1,2.1%
7,CCn1c(=O)c2[nH]c(Cl)nc2n(CC(C)Cl)c1=O (configuration not stated),-5%
8,CCCCNc1c(C(=O)N2CCCCC2)cnc2c1cnn2CC,1.8%
9,CCOC(=O)c1n[nH]c(C)c1C/C(=N/O)c1ccccc1,-24.4%
10,C/C=C/C=C/c1nc(C#N)c(N)o1,-2.2%
11,O=C(NCCCCCCNC(=O)Nc1cccc2ccccc12)Nc1cccc2ccccc12,-14.4%
